According to the supplement of paper PMC13380429:
Unmarked numbers belong to inactive results.

These molecules were tested on Vero E6 infected with SARS-CoV-2 (assay: SARS-CoV-2 infection rate relative to infected DMSO; higher = more infection, active = 60 or less). Conditions: 24 h.

Compound	SARS-CoV-2 infection rate
COc1ccccc1N1CCN(CCCCNC(=O)c2ccc3ccccc3c2)CC1 (10 µM)	94.5%
O=C(NCCCNc1nc(Nc2cccc(NC(=O)N3CCCC3)c2)ncc1I)c1cccs1 (0.833333 µM)	118%
Cc1cc(Oc2ccc3nc(COc4ccc(CC5SC(=O)NC5=O)cc4)n(C)c3c2)cc(C)c1N (stereo unspecified) [efatutazone] (10 µM)	93.5%
CN1CCN(c2ccc3nc(-c4c(N)c5c(F)cccc5[nH]c4=O)[nH]c3c2)CC1 [dovitinib] (10 µM)	102%
O=C(O)c1cc(O)c(O)c(O)c1 [gallic-acid] (10 µM)	110%
C/C=C(/C)C(=O)O[C@H]1[C@H](OC(C)=O)[C@@]2(CO)C(CC1(C)C)C1=CCC3[C@@]4(C)CCC(O[C@@H]5O[C@H](C(=O)O)[C@@H](O[C@@H]6O[C@H](CO)[C@@H](O)[C@H](O)[C@H]6O)[C@H](O)[C@H]5O[C@@H]5O[C@H](CO)[C@@H](O)[C@H](O)[C@H]5O)[C@](C)(CO)C4CC[C@@]3(C)[C@]1(C)C[C@H]2O.C/C=C(\C)C(=O)O[C@H]1[C@H](OC(C)=O)[C@@]2(CO)C(CC1(C)C)C1=CCC3[C@@]4(C)CCC(O[C@@H]5O[C@H](C(=O)O)[C@@H](O[C@@H]6O[C@H](CO)[C@@H](O)[C@H](O)[C@H]6O)[C@H](O)[C@H]5O[C@@H]5O[C@H](CO)[C@@H](O)[C@H](O)[C@H]5O)[C@](C)(CO)C4CC[C@@]3(C)[C@]1(C)C[C@H]2O (stereo partly specified) [escin] (0.833333 µM)	118%
